The list is not random: actives were taken first. Their share in the collection is about 13%.
USP7 inh: blocks human USP7 ubiquitin-rhodamine cleavage; Q93009; purified USP7, Ub-rhodamine cleavage fluorescence; inhibition, % at 20 µM; hit rate 0.3% among 47,000
Target sequence (Q93009 whole entry, looked up): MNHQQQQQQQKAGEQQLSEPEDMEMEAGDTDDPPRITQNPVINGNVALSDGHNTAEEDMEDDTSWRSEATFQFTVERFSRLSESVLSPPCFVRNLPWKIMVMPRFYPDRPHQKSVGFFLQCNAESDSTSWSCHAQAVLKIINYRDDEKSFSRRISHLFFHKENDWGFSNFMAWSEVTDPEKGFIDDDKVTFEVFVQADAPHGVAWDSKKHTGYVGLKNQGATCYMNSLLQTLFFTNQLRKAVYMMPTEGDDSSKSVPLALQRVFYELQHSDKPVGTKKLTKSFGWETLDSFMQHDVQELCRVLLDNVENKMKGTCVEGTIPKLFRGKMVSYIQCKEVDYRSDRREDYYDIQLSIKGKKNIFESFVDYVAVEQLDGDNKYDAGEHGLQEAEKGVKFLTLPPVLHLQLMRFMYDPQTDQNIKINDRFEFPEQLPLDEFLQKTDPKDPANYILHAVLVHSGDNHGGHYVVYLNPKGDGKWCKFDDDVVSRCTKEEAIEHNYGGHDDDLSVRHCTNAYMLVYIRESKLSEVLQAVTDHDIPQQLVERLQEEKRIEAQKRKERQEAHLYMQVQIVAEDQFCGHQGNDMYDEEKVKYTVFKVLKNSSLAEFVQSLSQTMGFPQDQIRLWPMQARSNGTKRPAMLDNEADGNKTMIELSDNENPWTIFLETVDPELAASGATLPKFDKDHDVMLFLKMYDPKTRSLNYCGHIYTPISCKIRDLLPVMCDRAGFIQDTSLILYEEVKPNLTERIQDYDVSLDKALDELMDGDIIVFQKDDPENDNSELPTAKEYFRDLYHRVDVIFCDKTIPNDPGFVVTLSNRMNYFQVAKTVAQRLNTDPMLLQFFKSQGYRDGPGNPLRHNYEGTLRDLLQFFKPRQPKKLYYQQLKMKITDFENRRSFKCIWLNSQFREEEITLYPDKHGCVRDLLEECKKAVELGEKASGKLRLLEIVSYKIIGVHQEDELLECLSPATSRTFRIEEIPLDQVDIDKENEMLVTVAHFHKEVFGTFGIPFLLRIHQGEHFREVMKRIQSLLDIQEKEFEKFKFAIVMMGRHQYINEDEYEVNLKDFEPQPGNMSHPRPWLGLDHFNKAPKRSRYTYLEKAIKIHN
USP10 block: human USP10 deubiquitinase inhibition | purified USP10, Ub-rhodamine fluorescence, 60 min | inhibition, % at 20 µM | hit rate 1.1% among 47,000 | AID 1645856
USP8 inh: human USP8 deubiquitinase inhibition. purified USP8, Ub-rhodamine cleavage fluorescence, 30 min. inhibition, % at 20 µM. hit rate 4.2% among 47,000. AID 1645853
USP17 block: blocks human USP17 ubiquitin-rhodamine cleavage; A8MUK1; purified USP17, Ub-rhodamine cleavage fluorescence, 3 h; inhibition, % at 50 µM; hit rate 6.5% among 47,000; AID 1645855
UCHL1 inh: inhibitors of human UCHL1 deubiquitinase | P09936 | purified UCHL1, Ub-rhodamine cleavage fluorescence | inhibition, % at 20 µM | hit rate 0.2% among 47,000
USP30 block: inhibitors of human USP30 deubiquitinase; inhibition, % at 25 µM; purified USP30, Ub-rhodamine cleavage fluorescence; hit rate 5.3% among 47,000; AID 1645860; Q70CQ3
* hit, by the source's call; nt = no result shown. Cut-off read from the data, not from the text of the source: active = inhibition above about 30%; inactive = the rest.

SMILES	USP7 inh	USP10 block	USP8 inh	USP17 block	UCHL1 inh	USP30 block
CC(Oc1ccccc1Cl)C(=O)Nc1nonc1-c1ccccc1 (configuration not stated)	6.6	15.3	33.0*	16.4	4.8	27.5
O=C(Nc1ccccc1Br)c1ccn(COc2ccccc2F)n1	3.0	6.3	5.6	64.8*	-1.6	34.3*
COc1ccccc1N(CC(=O)N1CCc2ccccc21)S(=O)(=O)c1ccc(Cl)cc1	6.5	6.1	11.7	10.9	3.5	20.0
CSc1ccccc1C(=O)Nc1nc(-c2ccncc2)cs1	4.6	7.4	-0.8	54.6*	2.9	33.6*
CC1CCc2c(sc3ncnc(NC4CC4)c23)C1 (configuration not stated)	-14.5	-0.3	15.4	9.6	-0.7	22.2
COc1cccc(CNC(=O)COc2ccccc2-c2nnc(-c3ccccc3)o2)c1	3.4	-2.5	-2.7	0.3	-3.3	14.4
O=C(CCc1nc2sc3c(c2c(=O)[nH]1)CCCCC3)NC1CC1	-0.7	-4.2	-3.6	7.0	2.1	-104.6
Cc1ccc(Cn2c(C(=O)O)c(CNCc3ccco3)c3ccccc32)cc1	-27.6	24.9	8.2	35.1*	-8.0	-18.8
COc1ccc2[nH]c3c(c2c1)CCN1C(=O)N([C@@H](C)C(=O)NC(C)CCc2ccccc2)C(=O)[C@]31C (some centres not stated)	-0.3	-3.4	-43.2	-24.0	-0.1	-76.2
COc1ccc(NC(=O)Cn2cc(C(=O)c3ccc(C)cc3)c(=O)c3ccccc32)cc1	10.6	37.9*	48.7*	85.4*	2.5	48.6*
Cc1cc(C)cc(N(CCC(=O)Nc2ccccc2)S(=O)(=O)c2ccc3ccccc3c2)c1	14.2	9.6	22.8	14.7	8.7	28.0
CCN(Cc1ccccc1)C(=O)Cn1c(N2CCOCC2)nc(C)cc1=O	-25.3	-2.8	0.0	-6.7	-2.4	-13.9
CCOC(=O)C1CCN(C(=O)C2CCC3(CC2)CNC(=O)c2ccccc2O3)CC1 (configuration not stated)	6.9	0.3	14.2	11.3	5.6	24.6
Cc1cc(C(=O)C(=O)Nc2nnc(-c3cccnc3)s2)c(C)n1-c1ccccc1F	-9.2	-5.9	37.4*	-27.7	11.9	-342.5
COc1cccc(CNC(=O)CCC2=NS(=O)(=O)c3ccc(C)cc3N2)c1	0.1	3.5	11.5	-0.3	-1.2	-0.6
COc1ccc(C(=O)N2c3ncnn3C(c3ccccc3)CC2c2ccccc2)cc1OC (configuration not stated)	-3.0	-5.8	-45.0	-13.7	-3.0	-5.2
O=C(NCc1ccccc1)c1ccc(-c2ccc(N3CCCC3)nn2)cc1	-0.4	-3.4	-2.4	66.0*	3.9	-29.2
COc1ccc(S(=O)(=O)N2CCCCC2)cc1NC(=O)c1ccc(N2CCCC2=O)cc1	2.7	0.1	11.2	50.0*	2.5	26.9
Cc1cc(C)n(-c2nc3c(c(=O)n2CC(=O)Nc2ccccc2C)CCC3)n1	0.3	-1.5	-12.5	-10.6	-2.0	-7.6
CSc1cccc(NC(=O)C2C3C=CC4(O3)C2C(=O)N(CCc2ccccc2)C4C(=O)NC2CCCCC2)c1 (configuration not stated)	-6.2	39.4*	56.8*	10.2	-1.5	-1.0
Cc1ccc(Cl)cc1NC(=O)c1ccc(C(=O)c2ccccc2)cc1	-132.4	5.9	-0.3	-7.4	4.0	-0.3
CO/C=C/C(=O)c1cc2cnc3c(=N)cc(NC(C)=O)c([nH]1)c23	-29.4	-6.8	41.5*	54.4*	9.7	-25.8
Cc1cccc(-c2c(NC(=O)c3ccc(Cl)cc3Cl)n(C)c3ccccc3c2=O)c1	4.6	0.6	8.5	14.3	1.9	12.1
COc1ccc(-c2cc3nc([C@H](C)NC(=O)COc4ccccc4F)nn3cn2)cc1	27.0	18.4	16.7	38.0*	7.3	46.7*
Cc1ccccc1NC(=O)Cn1cccc(S(=O)(=O)N2CCCC2)c1=O	-4.7	-4.0	-14.0	-1.9	-1.4	-22.7
SMILES	USP7 inh	USP10 block	USP8 inh	USP17 block	UCHL1 inh	USP30 block
CCN(CC)c1nc(NC)nc(-n2cnc(SC)n2)n1	-0.2	2.1	4.9	14.3	1.8	nt
O=C(NCc1ccc(-c2nc3cnccc3o2)cc1)c1ccccc1F	0.6	-0.5	-3.1	67.7*	0.7	13.1
COc1ccc(NC(=O)c2cccc3[nH]cc(CN4CCSCC4)c23)cc1	-0.5	-0.1	60.6*	16.5	2.0	22.4
COc1ccc(O)c(C(=O)c2cnn(-c3ccccc3C(=O)O)c2)c1	-1.7	3.9	0.9	16.5	0.6	9.9
O=S1(=O)CCN(CC2CCCO2)c2c(Oc3ccc(F)cc3)nc(F)c(Cl)c21 (configuration not stated)	-142.6	8.6	70.3*	33.7*	7.2	10.9
Cc1c(C)c2ccc(OCC(=O)N3CC[C@@]4(O)CCCC[C@H]4C3)cc2oc1=O	1.8	-2.4	14.6	18.9	2.2	23.1
Fc1ccc(C2=Nc3ncnn3C2=NCc2ccccc2)cc1	-0.2	-10.2	2.5	17.8	2.8	21.7
Cc1ccccc1NC(=O)c1nc(-c2cn(Cc3ccc(F)cc3)nn2)no1	-0.3	35.3*	95.4*	78.5*	8.8	9.1
COc1ccccc1NC(=O)Nc1ccc2sc(NC(=O)C3CCCCC3)nc2c1	3.5	12.0	9.5	-2.6	4.2	31.4*
O=C(Oc1ccc(-c2nccc(-c3cccs3)n2)cc1)c1ccco1	8.7	4.7	35.6*	48.5*	4.6	24.8
CN(C)CCOc1cccc(C(=O)N2CCC3(CC2)CO[C@@H]2c4ccccc4OC(C)(C)[C@H]2C3)c1	-3.2	-2.1	-6.2	-4.6	-1.6	9.9
CCN(CC)c1ccc2nnc(CCC(=O)NCC3CCCO3)n2n1 (configuration not stated)	-3.7	-0.8	-5.5	0.0	-6.0	10.3
Cc1cnc(C(=O)N2CCCC(c3ncc(Cc4ccccc4)o3)C2)cn1 (configuration not stated)	-2.8	0.5	-5.9	-0.1	0.1	nt
CC1(C)c2[nH]c3ccccc3c2C[C@@H]2C(=O)N(C3CCCCC3)CC(=O)N21	-19.5	7.0	31.3*	12.3	-0.2	13.2
CC(C)c1ccc(NC(=O)C2C3C=CC4(O3)C2C(=O)N(CCc2ccc(Cl)cc2)C4C(=O)NC2CCCCC2)cc1 (configuration not stated)	6.4	9.2	54.2*	13.6	2.8	4.5

Screening results deposited in PubChem BioAssay by Buhrlage Lab, Dana-Farber Cancer Institute and Novartis Institutes for BioMedical Research (Cambridge, Mass).
